# Bioassay records as filed in PubChem BioAssay.
# NR2F2 inh: inhibitors of human COUP-TFII (NR2F2); HEK293T NGFI-A luciferase reporter, luminescence; inhibition, % at 8.6 µM; 0.7% of 370,000 active; AID 686940;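 active = inhibition above a per-plate cutoff, mean inhibition of test wells between control levels plus 3 SD, cut at about 38% in these data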;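 also: cells cotransfected with COUP-TFII expression vector driving the NGFI-A reporter; 0% = median of COUP-TF2 test wells and 100% = reporter-only cells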
# Target sequence (P24468 whole entry, looked up): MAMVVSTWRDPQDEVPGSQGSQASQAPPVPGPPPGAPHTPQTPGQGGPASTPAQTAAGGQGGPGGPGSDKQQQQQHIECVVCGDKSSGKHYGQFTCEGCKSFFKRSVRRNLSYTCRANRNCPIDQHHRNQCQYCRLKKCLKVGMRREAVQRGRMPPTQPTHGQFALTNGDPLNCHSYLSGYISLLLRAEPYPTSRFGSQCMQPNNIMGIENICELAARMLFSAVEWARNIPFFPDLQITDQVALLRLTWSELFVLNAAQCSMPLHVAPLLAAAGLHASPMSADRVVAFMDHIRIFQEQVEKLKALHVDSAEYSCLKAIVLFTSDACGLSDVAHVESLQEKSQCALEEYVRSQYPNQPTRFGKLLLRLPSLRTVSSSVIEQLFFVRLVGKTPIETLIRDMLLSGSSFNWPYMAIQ
# GalR3 antagonist: blocks the human galanin receptor 3; inhibition, % at 3 µM; AID 651719; O60755; HEK293 GalR3-CNG cAMP membrane potential fluorescence; galR3 body fused to GalR1 C-terminus; 0.44% of 360,000 active;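 active = inhibition above the screen-wide average plus 3 SD, cut at about 13% in these data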;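 also: forskolin and galanin both at EC90 stimulate the cells; cAMP rise reported by CNG channel membrane potential dye signal; 0% = forskolin plus galanin with DMSO and 100% = forskolin alone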
# Target sequence (O60755 1-299 limits assumed): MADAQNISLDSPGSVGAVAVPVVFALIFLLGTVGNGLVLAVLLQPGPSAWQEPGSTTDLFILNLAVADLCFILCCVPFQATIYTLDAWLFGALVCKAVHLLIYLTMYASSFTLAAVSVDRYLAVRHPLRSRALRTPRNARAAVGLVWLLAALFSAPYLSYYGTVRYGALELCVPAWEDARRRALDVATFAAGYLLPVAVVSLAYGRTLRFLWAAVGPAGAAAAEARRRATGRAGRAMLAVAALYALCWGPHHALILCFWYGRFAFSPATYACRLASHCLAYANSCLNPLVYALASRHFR
# Cardio protect: protects H9c2 cardiomyocytes from peroxide injury | protection from H2O2 cell death, % at 20 µM | H2O2 injury protection, ATPLite, 2 h | 0.63% of 360,000 active;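 active = compounds giving at least 50% protection of heart cells from peroxide-induced death in the single-dose screen, raw or plate-pattern-corrected value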;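 also: 0% = DMSO wells with peroxide and 100% = DMSO wells without peroxide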
# SMARCA2 act: increases SMARCA2 function in MMTV reporter cells. 1% of 370,000 active. MG213 cells, MMTV-luciferase reporter, dexamethasone, overnight. activation, % at 9.1 µM; in the data active = activation above about 7.8%;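 also: 0% = vehicle wells and 100% = reference activator wells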
# Gli-Sufu block: blocks Gli-Sufu signaling in a luciferase reporter; Sufu-KO-LIGHT fibroblasts, Gli luciferase reporter luminescence; inhibition, % at 5 µM; 0.74% of 340,000 active; AID 588413;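 active = inhibition above about 55%, limit read from the data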;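 also: 0% = DMSO-treated cells and 100% = wells with medium but no cells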
# GAA850 FXN act: activators of GAA850 frataxin (FXN) promoter; HEK293 lucGAA850 FXN promoter luciferase reporter, 24 h; percent of 10 µM SAHA response; activation, % at 6 µM; 0.56% of 360,000 active; AID 540364;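 active = activation above the average of all compounds screened plus 3 SD, cutoff fixed separately per campaign, cut at about 7.5% in these data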;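 also: 0% = DMSO wells and 100% = 10 µM SAHA wells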
# GAA30 counter: counter-screen for GAA850 frataxin promoter activators: GAA30 promoter activation. 66% of 1,900 active. shares compounds with GAA850 FXN act. activation, % at 6 µM. HEK293 lucGAA30 FXN promoter luciferase, 24 h; DMSO = 0%, 5 µM ipriflavone = 100%;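 active = mean activation above the mean of solvent-only control wells plus 3 SD, cut at about 22% in these data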;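 also: counterscreen of GAA850 promoter hits where activity marks nonselective or luminescence artifacts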
# FXN GAA850 conf: GAA850 FXN promoter activation confirmation. activation, % at 6 µM. HEK293 lucGAA850 FXN promoter luciferase reporter, 24 h; 100% = activation by SAHA. 86% of 1,900 active. AID 588351. shares compounds with GAA850 FXN act;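 active = mean activation above a set limit taken from the primary screen, cut at about 8% in these data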;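 also: 0% = DMSO wells and 100% = 10 µM SAHA wells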
# * = called active by the depositor; / = no result given. The list is not random: actives were taken first. Their share in the collection is about 3.4%.
SMILES,NR2F2 inh,GalR3 antagonist,Cardio protect,SMARCA2 act,Gli-Sufu block,GAA850 FXN act,GAA30 counter,FXN GAA850 conf
Nc1nc2ccccc2n1S(=O)(=O)c1ccc(Cl)cc1,3.3,-3.7,-14.5,1.3,/,2.3,/,/
COc1ccc(Cn2ccc3ccc(-c4ccc5ccn(C(=O)c6cccc(OC)c6)c5c4)cc32)cc1,-27.3,/,/,0.7,/,/,/,/
CC(C)CCOP(=O)(c1ccc(N(C)C)cc1)C(O)c1ccccc1 (stereo not drawn),3.1,-11.2,2.6,-1.5,-27.2,8.2*,6.9,5.5
CC(=O)Nc1ccc(S(=O)(=O)NCCC(=O)OCC(=O)N2CCN(C(=O)c3ccco3)CC2)cc1,-4.0,0.7,2.1,-2.9,-0.3,1.3,/,/
CCC(=O)N1CCc2cc(Br)c(S(=O)(=O)N3CCCC(C(=O)NC(C)(C)C)C3)cc21 (stereo not drawn),-2.0,/,/,-0.8,/,/,/,/
O=Cc1ccc2ccc3cccnc3c2n1,9.2,-6.2,44.4,2.2,3.6,0.1,/,/
COc1ccc(O)c(/C=C(\C#N)C(=O)Nc2ccccn2)c1,-21.5,-12.6,0.9,-1.3,-1.5,4.5,/,/
O=C(Nc1nc2ccccc2[nH]1)C1CCCC1,-22.1,2.6,-7.7,1.3,-45.3,10.1*,85.8*,26.4*
CC(O)CNc1ncnc2cc(-c3ccc(F)cc3)sc12 (stereo not drawn),-25.2,-8.2,-6.2,2.0,14.2,10.3*,74.9*,30.2*
CN=c1scc(C)n1/N=C/c1ccc(O)cc1,-57.3,0.0,-16.5,5.5,7.3,1.0,/,/
COc1cc(CNc2ccc3[nH]c(=O)[nH]c3c2)ccc1OCc1ccc(C)cc1,-32.5,-0.8,-16.1,0.5,-14.4,9.0*,74.1*,30.0*
CCN(CC)C(=O)C1CCCN(C(=O)CCn2nnnc2CN2CCOCC2)C1 (stereo not drawn),8.8,0.0,0.7,-3.1,-0.1,0.2,/,/
C=CCn1nnc2sc3c(c2c1=O)CCC(C)C3 (stereo not drawn),-4.8,1.2,-0.1,3.1,-19.6,8.7*,71.1*,29.9*
COC(=O)c1cccc(N2C(=O)C[C@](Sc3ccc(OC)cc3)(C(=O)N3CCOCC3)[C@H]2c2ccc(OC)cc2)c1,8.7,/,/,-5.7,/,/,/,/
C=CCn1c2ccccc2c(=O)c2cc(C#CC3(O)CCCCC3)ccc21,-32.4,-10.5,-9.4,6.4,-28.3,11.2*,104.2*,55.0*
CCOC(=O)[C@H]1[C@H]2COc3ccccc3[C@@H]2N2C(=O)c3c(C)cc(C)cc3NC(=O)[C@@]12C,7.4,2.8,-9.1,-1.6,2.7,11.0*,27.6*,11.4*
CC(C)C[C@H]1COc2cc(N3CCCC3)ccc2S(=O)(=O)N1C,32.6,/,/,-3.7,/,/,/,/
CC(C)(C)c1ccc(OCc2ccc(C(=O)N3CCOCC3)o2)cc1,24.9,-4.4,-8.1,3.1,-48.9,8.4*,51.9*,24.0*
S=C(NCCCN1CCOCC1)Nc1ccc(-c2nc3ccccc3[nH]2)cc1,7.5,-1.0,-20.5,2.4,3.1,-2.6,/,/
Cc1ccc(NC(=O)NC(=S)NC(=O)c2ccccc2)cc1,-21.4,-4.6,-4.5,3.6,-5.2,8.2*,55.9*,23.9*
COC(=O)c1c(C)[nH]c(C(=O)CSc2ccc(Cl)cc2)c1C,-30.8,-2.7,-22.4,2.4,-44.8,8.3*,113.7*,34.6*
Nn1cnc2c(ncn2C2OC(CO)C(O)C2O)c1=O (stereo not drawn),18.0,-6.3,-0.9,-0.8,/,13.2*,13.9,5.5
Clc1ccc(/C=N/Nc2ncnc3nc[nH]c23)cc1,-42.1,-4.6,-1.3,3.6,-27.0,9.8*,109.8*,49.8*
CCOC(=O)c1c(C=O)c(C)n(Cc2ccc(Cl)cc2)c1C,3.1,-7.1,-0.3,-2.7,9.0,0.5,/,/
CCc1nc2c(OCCOc3ccccc3)cccn2c1N(C)C(=O)c1ccc(C)cc1,-0.4,-8.0,-0.3,1.1,/,-2.8,/,/
SMILES,NR2F2 inh,GalR3 antagonist,Cardio protect,SMARCA2 act,Gli-Sufu block,GAA850 FXN act,GAA30 counter,FXN GAA850 conf
O=C1NC(=O)C(=O)N1,16.6,-4.4,1.0,2.5,1.3,1.8,/,/
COc1ccc(S[C@]2(C(=O)N3CCOCC3)CC(=O)N(C(=O)c3ccccc3)[C@@H]2c2ccc(OC)cc2)cc1,28.7,/,/,-3.5,/,/,/,/
O=C(N(c1ccccn1)c1ccccn1)C12CC3CC(CC(Cl)(C3)C1)C2,-0.8,5.1,3.8,7.1,6.5,8.4*,17.8,6.4
NC1=NS(=O)(=O)Nc2ccccc21,-22.8,/,/,/,/,/,/,/
Cc1ccc(/C=N/Nc2ncnc3nc[nH]c23)cc1,-44.9,-6.4,-1.3,5.1,-33.5,16.7*,123.5*,55.6*
O=C1/C(=C/c2ccccc2)Oc2cc(OC(=O)N3CCOCC3)ccc21,-18.9,-9.4,-2.2,-1.6,-48.2,7.8*,61.6*,23.7*
c1csc(CSc2nc3ccccc3s2)c1,-22.9,-8.9,-9.4,4.3,-83.1,7.7*,121.6*,38.9*
COc1ccccc1NC(=O)OCCN1CCCC12CCC(c1ccccc1)CC2 (stereo not drawn),8.7,/,/,/,/,/,/,/
CCOCCOC(=O)c1[nH]c2c(c1C)C(=O)CC(c1cccs1)C2 (stereo not drawn),-41.1,-2.0,-7.1,-1.4,30.9,-0.6,/,/
COc1ccc(/C=N\NC(=O)CNC(=O)C(c2ccccc2)c2ccccc2)cc1[N+](=O)[O-],2.2,-1.6,10.2,1.0,-4.7,-1.0,/,/
COc1ccc2cc(-c3csc(-c4cccnc4)n3)ccc2c1,-36.9,-3.7,-19.4,5.9,-60.3,8.1*,92.1*,37.3*
CC(=O)Nc1cccc(OCC(=O)Nc2sccc2C(N)=O)c1,-13.6,-1.0,12.1,7.1,-32.3,9.8*,109.1*,35.7*
Cc1ncc(CN2CCC(n3nccc3NC(=O)c3ccccc3)CC2)s1,6.7,0.2,6.0,-2.6,-3.4,-0.3,/,/
CCOc1ccc(C(=O)Cc2ccccc2)cc1,-48.1,-4.2,-1.8,2.2,-27.6,5.2,/,/
Cc1ccc(-n2ncc3c(N4CCCC4)ncnc32)c(C)c1,-39.1,-1.6,-0.4,3.4,-29.4,7.6*,72.0*,24.0*
CCOc1ccc(NC(=O)C(=O)NCC2CCCN2CC)cc1 (stereo not drawn),12.0,-7.2,7.9,1.0,-17.1,1.8,/,/
Cc1cccc(Nc2nc(N)c(C#N)c(CC#N)c2C#N)c1,6.8,-6.0,3.9,-5.6,5.0,8.2*,27.2*,17.2*
